Screening results as filed in PubChem BioAssay.
ELG1 DNA repair: ELG1-dependent DNA repair inhibition; HEK293T ELG1-luciferase reporter, luminescence, 16 h; DNA damage induced by 5-fluorouridine; Potency, µM (doses to about 46.1 µM), for the others: at the top dose activity change, negative = inhibition, actives largely listed as inhibitors; 330,000 tested, 2.3% active; AID 504467; further: on the % scale 0 is the no-effect control and ±100 the full control effect; nearly all actives have a fitted effect of over 55% in size
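HEK293T cells expressing luciferase-tagged ELG1 (2,000/well) received 5-Fluorouridine plus compound or DMSO for 16 hr at 37 °C. Luciferase was read by ONE-Glo luminescence after 30 min at room temperature.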
Rab9 promoter act: activators of Rab9 promoter; Potency, µM (highest dose often 9.22 µM), without a hit: at the highest dose activation, negative = inhibition, hits mostly activators; 320,000 tested, 2.8% active; AID 485297; Huh7 Rab9 promoter-luciferase reporter, luminescence, 24 h; further: % of control where 0% means no effect; nearly all actives have a fitted effect of over 60% in size
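Steps: seed 1500 Huh7 Rab9-luc cells per well, rest 2 h at 37 °C; add compound in DMSO; incubate 24 h; add luciferase reagent, 10 min ambient; read luminescence.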
SMN2 splice up: increases expression of the SMN2 splice variant | HEK293 SMN2-luciferase splicing reporter, luminescence, 30-36 h | Potency, µM (top dose mostly 46.1 µM), for the others: at the top dose activity change, positive = activation, actives largely listed as activators | 210,000 tested, 2.8% active | AID 1458; further: % of control where 0% means no effect; nearly all actives have a fitted effect of over 55% in size
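HEK293 cells carry an SMN2 […]–luciferase reporter in which exon 7 inclusion puts luciferase in frame. Cells were plated 10-12 h before compound addition, then incubated 30-36 h at 37C. ONE-Glo luminescence was read; sodium butyrate at 4.5 mM final served as control.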
NPC1 promoter act: NPC1 promoter activation | Huh7 NPC1 promoter luciferase reporter, 24 h | Potency, µM (highest dose often 9.22 µM), without a hit: at the top dose activation, actives largely listed as activators | 320,000 tested, 2.4% active | AID 485313; further: % of control where 0% means no effect; nearly all actives have a fitted effect of over 60% in size
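In 1536-well qHTS, Huh7 cells harboring an NPC1 promoter–luciferase construct received compound for 24 h; activation was quantified by luminescence following luciferase reagent addition.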
ELG1 genotoxic: genotoxicity induction in ELG1-luciferase HEK293T cells | Potency, µM (series often up to 46 µM), for the others: at the highest dose activity change, positive = activation, usual class: activators | 330,000 tested, 1.3% active | AID 504466 | HEK293T ELG1-luciferase reporter, luminescence, 16 h; further: % of control where 0% means no effect; nearly all actives have a fitted effect of over 60% in size
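Screening used a luciferase reporter fused to human ELG1 in HEK293T cells. Luminescence was read on a CCD plate imager after 16 hr exposure and 30 min ONE-Glo incubation.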
FLuc counter: inhibits or activates purified firefly luciferase, miR-21 counter-screen. purified FLuc, Km substrates, luminescence inhibition. P08659. 360,000 tested, 6.9% active. AID 588342. Potency, µM (series often up to 57.5 µM), inactives show at the highest dose activity change, negative = inhibition, hits mostly inhibitors;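 further: plate controls were vehicle for no effect and reference inhibitor for full effect; nearly all actives have a fitted effect of over 55% in size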
Target sequence (P08659 whole entry, looked up): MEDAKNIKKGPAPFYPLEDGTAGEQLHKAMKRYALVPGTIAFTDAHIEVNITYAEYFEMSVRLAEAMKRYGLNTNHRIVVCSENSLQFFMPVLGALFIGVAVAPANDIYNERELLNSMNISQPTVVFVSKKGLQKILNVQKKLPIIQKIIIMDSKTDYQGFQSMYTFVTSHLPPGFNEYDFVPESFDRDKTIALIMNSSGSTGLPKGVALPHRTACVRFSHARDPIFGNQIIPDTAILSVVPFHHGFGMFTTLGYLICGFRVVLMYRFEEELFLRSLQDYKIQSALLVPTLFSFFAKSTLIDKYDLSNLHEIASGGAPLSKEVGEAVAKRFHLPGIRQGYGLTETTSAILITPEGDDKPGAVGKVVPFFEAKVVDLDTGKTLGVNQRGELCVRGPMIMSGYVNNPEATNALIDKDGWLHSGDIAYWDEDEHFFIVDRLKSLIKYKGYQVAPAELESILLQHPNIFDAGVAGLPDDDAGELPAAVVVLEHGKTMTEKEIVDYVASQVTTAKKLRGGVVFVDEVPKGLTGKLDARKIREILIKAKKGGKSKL
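Purified P. pyralis luciferase (10nM final) with 10uM D-luciferin and 10uM ATP (Km levels) in 50mM Tris acetate pH 7.5, 10mM Mg acetate, 0.01% Tween-20, 0.05% BSA; qHTS 6-point titration, ~60 µM downward; luminescence read.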
* marks the source's active call; other numbers are inactive results; [ ] = another dose, or the depositor's remark. Rows were chosen to be rich in hits. Some 9.3% of all compounds tested hit in one or more screens of this group. The call rests on the fitted dose curve; in most records, active means well fitted curve in the direction sought with a large enough effect; inconclusive means small, poorly fitted or top-dose-only effect, or another doubt; inactive means no such curve, though single readings can be large; an effect the other way counts as inactive or inconclusive. Potency means the concentration at half of the fitted maximal effect.

COC(=O)C(C)N1C(=O)S/C(=C/c2cc(C)n(-c3ccccn3)c2C)C1=O (stereo unspecified) was read as ELG1 DNA repair inconclusive, Rab9 promoter act 0.89µM*, SMN2 splice up -42%, NPC1 promoter act 1.6µM*, ELG1 genotoxic 2.6µM* and FLuc counter 3µM*.
CN(C)c1ccc(/C=N/NC(=O)CN(c2ccccc2Cl)S(C)(=O)=O)cc1Br was read as ELG1 DNA repair 10µM*, Rab9 promoter act 0%, SMN2 splice up -4%, NPC1 promoter act -1%, ELG1 genotoxic -6% and FLuc counter -16%.
CCn1nc(NS(=O)(=O)c2ccccc2)c2cc3cc(C)ccc3nc21 was read as ELG1 DNA repair inconclusive, Rab9 promoter act 0%, NPC1 promoter act 0%, ELG1 genotoxic 8% and FLuc counter 15µM*.
For CC(C)CCn1cnc2c(oc3nc4c(cc32)CCCC4)c1=O the results were ELG1 DNA repair inconclusive, Rab9 promoter act 0.45µM*, NPC1 promoter act 0.5µM*, ELG1 genotoxic inconclusive and FLuc counter 1.7µM*.
Screening O=C(c1cc(-c2ccc(Cl)c(Cl)c2)on1)N1CCCCCC1 returned ELG1 DNA repair inconclusive, Rab9 promoter act 2.8µM*, NPC1 promoter act 2µM*, ELG1 genotoxic inconclusive and FLuc counter 4.8µM*.
COc1ccc(-c2nc(-c3ccc(NC(=O)c4ccc(Br)o4)cc3)no2)cc1OC was read as ELG1 DNA repair inconclusive, Rab9 promoter act 4%, SMN2 splice up 4%, NPC1 promoter act 29%, ELG1 genotoxic inconclusive and FLuc counter inconclusive.
For COc1ccc(CN(C)CC2CCCN(CCc3ccc(F)cc3)C2)cc1OC (stereo unspecified) the results were ELG1 DNA repair -18%, Rab9 promoter act -4%, NPC1 promoter act 2%, ELG1 genotoxic -15% and FLuc counter 3%.
For CCOC(=O)C(O)C1CCc2c([nH]c3ccc(C)cc23)C1=O (stereo unspecified) the results were ELG1 DNA repair inconclusive, Rab9 promoter act 4%, NPC1 promoter act 20%, ELG1 genotoxic 8% and FLuc counter inconclusive.
Screening O=C1/C(=C/c2cccs2)Sc2ccccc21 returned ELG1 DNA repair inconclusive, Rab9 promoter act inconclusive, SMN2 splice up inconclusive, NPC1 promoter act 14%, ELG1 genotoxic inconclusive and FLuc counter 1.1µM*.
Screening Cc1ccc(C)c(N2CCN(S(=O)(=O)c3ccc4c(c3)CC(=O)N4C)CC2)c1 returned ELG1 DNA repair 12%, Rab9 promoter act 0%, NPC1 promoter act 0%, ELG1 genotoxic -3% and FLuc counter 4%.
`COc1ccc(-c2cc(C(=O)N3CC(C)CC(C)C3)c3ccccc3n2)cc1OC` (stereo unspecified) gave ELG1 DNA repair inconclusive, Rab9 promoter act -1%, NPC1 promoter act -1%, ELG1 genotoxic 2% and FLuc counter inconclusive.
`COc1ccc(NC(=O)C2CCCNC2)cc1OCC(C)C` (stereo unspecified) gave ELG1 DNA repair 10%, Rab9 promoter act -1%, SMN2 splice up 25%, NPC1 promoter act 1%, ELG1 genotoxic -1% and FLuc counter 2%.
Cc1ccc(C)n1-c1ccsc1C(=O)CC#N was read as ELG1 DNA repair 0%, Rab9 promoter act 3%, SMN2 splice up -7%, NPC1 promoter act -3%, ELG1 genotoxic 2% and FLuc counter -16%.
For COCC1CCN(C(=O)c2cc(COc3ccc(C)c(C)c3)on2)C1 (stereo unspecified) the results were ELG1 DNA repair 3%, Rab9 promoter act -1%, NPC1 promoter act -2%, ELG1 genotoxic 3% and FLuc counter -2%.
For COC(=O)c1c(C)[nH]c(C(=O)/C=C/c2ccccc2)c1C the results were ELG1 DNA repair inconclusive, Rab9 promoter act 1.4µM*, SMN2 splice up 2.2µM*, NPC1 promoter act 2.2µM*, ELG1 genotoxic 12µM* and FLuc counter 0.48µM*.
For Nc1c(C(=O)NCc2ccccc2)c2nc3ccccc3nc2n1CCCN1CCOCC1 the results were ELG1 DNA repair 21µM*, Rab9 promoter act -1%, SMN2 splice up -6%, NPC1 promoter act -7%, ELG1 genotoxic -1% and FLuc counter -1%.
For COc1cc(C(=O)/C=C/c2cccnc2)ccc1O the results were ELG1 DNA repair inconclusive, Rab9 promoter act 6%, NPC1 promoter act -4%, ELG1 genotoxic -39% and FLuc counter 19µM*.
COc1cc(C)c(NC(=O)COc2cccc3c2OC(C)(C)C3)cc1OC was read as ELG1 DNA repair 18µM*, Rab9 promoter act -15%, NPC1 promoter act -4%, ELG1 genotoxic -12% and FLuc counter -1%.
Screening CCCCCc1nc2sc3c(c2c(=O)n1N)CCC3 returned ELG1 DNA repair -1%, Rab9 promoter act -2%, SMN2 splice up -65%, NPC1 promoter act -3%, ELG1 genotoxic 0% and FLuc counter 5%.
For Cc1ccc2nc(N(CCN3CCOCC3)C(=O)CCS(=O)(=O)c3ccccc3)sc2c1 the results were ELG1 DNA repair inconclusive, Rab9 promoter act inconclusive, NPC1 promoter act inconclusive, ELG1 genotoxic inconclusive and FLuc counter -2%.
Screening COc1ccc(-c2noc(-c3cc(C(C)C)[nH]n3)n2)cc1 returned FLuc counter 21µM*.
Screening Cc1ccc(CNC(=O)c2cccc(N3CCCS3(=O)=O)c2)cc1 returned FLuc counter 4%.
CCC(=O)Nc1ccc(NC(=O)c2ccccc2)nc1 was read as ELG1 DNA repair inconclusive, Rab9 promoter act 0.45µM*, SMN2 splice up 4µM*, NPC1 promoter act 1.3µM*, ELG1 genotoxic inconclusive and FLuc counter 6µM*.
For Cc1sc(NC(=O)c2ccco2)c(C(c2cccnc2)N2CCN(CCO)CC2)c1C (stereo unspecified) the results were ELG1 DNA repair -2%, Rab9 promoter act 2%, SMN2 splice up 8%, NPC1 promoter act 0%, ELG1 genotoxic -3% and FLuc counter -9%.
For Cc1nn(Cc2ccc(Cl)cc2)c(C)c1NC(=O)c1c(-c2ccccc2)noc1C the results were ELG1 DNA repair 13µM*, Rab9 promoter act 3%, SMN2 splice up -15%, NPC1 promoter act -2%, ELG1 genotoxic -8% and FLuc counter -2%.
For Cc1ccc(NC(=O)CSc2nc3ccc(Nc4nc(N5CCOCC5)nc(N5CCOCC5)n4)cc3s2)cc1 the results were ELG1 DNA repair inconclusive, Rab9 promoter act -5%, NPC1 promoter act -19%, ELG1 genotoxic -5% and FLuc counter 0%.
`Cc1ccsc1/C=C(\C#N)C(=O)NC1CCS(=O)(=O)C1` (stereo unspecified) gave ELG1 DNA repair 9%, Rab9 promoter act -1%, SMN2 splice up 15%, NPC1 promoter act -2%, ELG1 genotoxic 1% and FLuc counter -2%.
